Results filed as inconclusive are left out. Activity calls are given as the source filed them. Calls follow the shape of the dose curve; as a rule, active = well fitted cell-killing curve with a large enough effect; inconclusive = small, poorly fitted or top-dose-only effect, or effect the other way; inactive = no such curve, though single readings can be large or run the other way.
Key:
[1] = Quantitative High-Throughput drug screen in 47 multiple myeloma cell lines against the NCATS MIPE library collection: LP1_DSMZ cell viability assay (AID 1918982); also: nearly all actives have a fitted effect of over 35% in size
Method in brief: (§1)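 500 cells/well per myeloma line exposed to pinned MIPE 4.0 compounds for 48 h at 37 °C, 5% CO2. Viability read as ATP by CellTiter-Glo luminescence, normalised to DMSO-only (100%) and media-only (0%) wells.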

[2] = Quantitative High-Throughput drug screen in 47 multiple myeloma cell lines against the NCATS MIPE library collection: KMS28PE_JCRB cell viability assay (AID 1918983); also: nearly all actives have a fitted effect of over 35% in size
Method in brief: as §1

[3] = Quantitative High-Throughput drug screen in 47 multiple myeloma cell lines against the NCATS MIPE library collection: L363_DSMZ cell viability assay (AID 1918984); also: nearly all actives have a fitted effect of over 40% in size
Method in brief: as §1

[4] = Quantitative High-Throughput drug screen in 47 multiple myeloma cell lines against the NCATS MIPE library collection: KMS34_JCRB cell viability assay (AID 1918985); also: nearly all actives have a fitted effect of over 40% in size
Method in brief: as §1

[5] = Quantitative High-Throughput drug screen in 47 multiple myeloma cell lines against the NCATS MIPE library collection: OCIMY7_PLB cell viability assay (AID 1918987); also: nearly all actives have a fitted effect of over 65% in size
Method in brief: as §1

[6] = Quantitative High-Throughput drug screen in 47 multiple myeloma cell lines against the NCATS MIPE library collection: OPM1_PLB cell viability assay (AID 1918989); also: nearly all actives have a fitted effect of over 40% in size
Method in brief: as §1

[7] = Quantitative High-Throughput drug screen in 47 multiple myeloma cell lines against the NCATS MIPE library collection: XG6_PLB cell viability assay (AID 1919865); also: nearly all actives have a fitted effect of over 40% in size
Method in brief: as §1

[8] = Quantitative High-Throughput drug screen in 47 multiple myeloma cell lines against the NCATS MIPE library collection: XG1_PLB cell viability assay (AID 1919866); also: nearly all actives have a fitted effect of over 35% in size
Method in brief: as §1

[9] = Quantitative High-Throughput drug screen in 47 multiple myeloma cell lines against the NCATS MIPE library collection: VP6_DJ cell viability assay (AID 1919867); also: nearly all actives have a fitted effect of over 40% in size
Method in brief: as §1

[10] = Quantitative High-Throughput drug screen in 47 multiple myeloma cell lines against the NCATS MIPE library collection: PE2_PLB cell viability assay (AID 1919869); also: nearly all actives have a fitted effect of over 35% in size
Method in brief: as §1

[11] = Quantitative High-Throughput drug screen in 47 multiple myeloma cell lines against the NCATS MIPE library collection: PCM6_Riken cell viability assay (AID 1919870); also: nearly all actives have a fitted effect of over 30% in size
Method in brief: as §1

[12] = Quantitative High-Throughput drug screen in 47 multiple myeloma cell lines against the NCATS MIPE library collection: RPMI8226_ATCC cell viability assay (AID 1919871); also: nearly all actives have a fitted effect of over 30% in size
Method in brief: as §1

[13] = Quantitative High-Throughput drug screen in 47 multiple myeloma cell lines against the NCATS MIPE library collection: OPM2_DSMZ cell viability assay (AID 1919872); also: nearly all actives have a fitted effect of over 30% in size
Method in brief: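 Approved and investigational drugs from MIPE 4.0 were added by pin tool to 500 cells per well. After 48 hours at 37C, ATP-based CellTiter-Glo luminescence indicated remaining viability.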

[14] = Quantitative High-Throughput drug screen in 47 multiple myeloma cell lines against the NCATS MIPE library collection: KMS11_JCRBsus cell viability assay (AID 1919873); also: nearly all actives have a fitted effect of over 50% in size
Method in brief: as §1

[15] = Quantitative High-Throughput drug screen in 47 multiple myeloma cell lines against the NCATS MIPE library collection: KMS28BM_JCRB cell viability assay (AID 1919874); also: nearly all actives have a fitted effect of over 35% in size
Method in brief: as §1

[16] = Quantitative High-Throughput drug screen in 47 multiple myeloma cell lines against the NCATS MIPE library collection: OCIMY5_PLB cell viability assay (AID 1918988); also: nearly all actives have a fitted effect of over 65% in size
Method in brief: as §1

[17] = Quantitative High-Throughput drug screen in 47 multiple myeloma cell lines against the NCATS MIPE library collection: U266_ATCC cell viability assay (AID 1919864); also: nearly all actives have a fitted effect of over 35% in size
Method in brief: as §1

[18] = Quantitative High-Throughput drug screen in 47 multiple myeloma cell lines against the NCATS MIPE library collection: SKMM1_PLB cell viability assay (AID 1919863); conditions: SKMM1 myeloma viability, CellTiter-Glo ATP, 48 h; viability: active compounds read low; also: nearly all actives have a fitted effect of over 35% in size
Method in brief: as §1

[19] = Quantitative High-Throughput drug screen in 47 multiple myeloma cell lines against the NCATS MIPE library collection: UTMC2_PLB cell viability assay (AID 1919868); conditions: CellTiter-Glo ATP luminescence, 48 h; viability (% of DMSO control): at 45.8 µM (top of the series); also: nearly all actives have a fitted effect of over 55% in size
Method in brief: as §1

Measured: Potency
Potency is read from the fitted curve at half-maximal effect.

C[C@@H]1CC[C@@]2(OC1)O[C@H]1C[C@H]3[C@@H]4CC=C5C[C@@H](O[C@@H]6O[C@H](CO)[C@@H](O[C@@H]7O[C@@H](C)[C@H](O)[C@@H](O)[C@@H]7O)[C@H](O)[C@@H]6O[C@@H]6O[C@@H](C)[C@H](O)[C@@H](O)[C@@H]6O)CC[C@]5(C)[C@@H]4CC[C@]3(C)[C@@H]1[C@H]2C
active: [1] 2.96 µM | [2] 2.96 µM | [3] 1.87 µM | [4] 1.87 µM | [5] 3.32 µM | [6] 2.96 µM | [7] 3.72 µM | [8] 2.64 µM | [9] 2.96 µM | [10] 4.69 µM | [11] 3.32 µM | [12] 2.35 µM | [13] 2.09 µM | [14] 2.35 µM | [15] 2.96 µM

COc1ccc2c(c1)[C@]13CCCCC1C(C2)N(C)CC3 (stereo not given in full)
not listed: [5] | [9] | [15] | [18] | [19]
inactive: all other assays above

Cc1[nH]nc2ccc(-c3cncc(OC[C@@H](N)Cc4c[nH]c5ccccc45)c3)cc12
inactive: [3]
active: [1] 1.66 µM | [2] 0.833 µM | [4] 1.32 µM | [5] 0.0264 µM | [6] 1.18 µM | [17] 0.0833 µM | [7] 0.418 µM | [8] 0.235 µM | [9] 0.296 µM | [10] 0.935 µM | [11] 0.264 µM | [12] 3.32 µM | [13] 14.8 µM | [14] 0.372 µM | [15] 0.296 µM

CCOC(=O)Nc1ccc(NCc2ccc(F)cc2)cc1N
inactive: [1] | [2] | [4] | [10] | [13] | [14]
active: [5] 10.5 µM | [6] 18.7 µM | [17] 13.2 µM | [8] 13.2 µM | [9] 20.9 µM

Oc1ccc2c3c1O[C@H]1c4[nH]c5c(c4C[C@@]4(O)[C@@H](C2)N(CC2CC2)CC[C@]314)C[C@@]1(O)[C@H]2Cc3ccc(O)c4c3[C@@]1(CCN2CC1CC1)[C@H]5O4
not listed: [5] | [9] | [16] | [17] | [18] | [19]
inactive: all other assays above

CCN1C[C@]2(OC(=O)c3ccccc3NC(C)=O)CC[C@H](OC)[C@@]34[C@H]5CC6[C@@H](OC)C[C@](O)(C(C[C@@H]23)[C@@H]14)[C@@]5(O)[C@@H]6OC
not listed: [4] | [9] | [16] | [18] | [19]
inactive: all other assays above

CC1(N2CCC(n3c([C@@H]4CCCNC4)nc4ccccc43)CC2)CCCCCCC1
active: [1] 23.5 µM | [3] 6.62 µM | [6] 7.43 µM | [17] 5.26 µM | [7] 9.35 µM | [8] 18.7 µM | [9] 14.8 µM | [10] 16.6 µM | [11] 14.8 µM | [12] 20.9 µM | [13] 18.7 µM | [14] 13.2 µM | [15] 23.5 µM
inactive: [2]

CO[C@H]1CCC(O[C@H]2C[C@H]([C@]3(C)CC[C@]4(C[C@H](O)[C@@H](C)[C@@H]([C@@H](C)C=C(C)C(=O)[C@H](C)C[C@H](C)C(=O)O)O4)O3)O[C@]3(O[C@@H]([C@H]4O[C@@](O)(CO)[C@H](C)C[C@H]4C)C[C@H]3C)[C@H]2C)O[C@H]1C (stereo not given in full)
active: [1] 0.833 µM | [2] 3.72 µM | [3] 0.148 µM | [4] 1.18 µM | [5] 0.935 µM | [6] 0.418 µM | [18] 1.18 µM | [17] 0.296 µM | [7] 0.418 µM | [8] 1.18 µM | [9] 1.05 µM | [10] 1.18 µM | [11] 0.935 µM | [12] 0.935 µM | [13] 0.296 µM | [14] 0.935 µM | [15] 0.332 µM

CC=C(C)C(=O)O[C@H]1C(C)=C2[C@@H]3OC(=O)[C@@](C)(O)[C@@]3(O)[C@@H](OC(=O)CCC)C[C@](C)(OC(C)=O)[C@@H]2[C@@H]1OC(=O)CCCCCCC
active: [1] 0.0296 µM | [2] 0.132 µM | [4] 0.0166 µM | [5] 0.264 µM | [16] 0.0105 µM | [6] 0.264 µM | [18] 0.105 µM | [17] 0.935 µM | [7] 0.372 µM | [8] 0.0469 µM | [9] 0.0526 µM | [10] 0.264 µM | [11] 11.8 µM | [12] 0.0743 µM | [13] 0.0332 µM | [14] 0.0332 µM | [15] 0.166 µM

O=c1[nH]c2ccc(Cl)cc2c(N[C@@H]2CN3CCC2CC3)c1-c1nc2ccccc2[nH]1
active: [1] 3.32 µM | [2] 2.35 µM | [4] 0.0743 µM | [5] 0.059 µM | [16] 0.0833 µM | [6] 0.0526 µM | [17] 5.9 µM | [7] 0.0372 µM | [8] 0.264 µM | [9] 0.132 µM | [19] 0.332 µM | [10] 0.0743 µM | [11] 0.166 µM | [12] 5.9 µM | [13] 5.9 µM | [14] 0.235 µM | [15] 1.32 µM

CSCC[C@@H](NC(=O)[C@@H](Cc1ccccc1)NC(=O)CNC(=O)CNC(=O)[C@@H](N)Cc1ccc(O)cc1)C(=O)O
not listed: [5] | [9] | [12] | [16] | [17] | [18] | [19]
inactive: all other assays above

Source: PubChem BioAssay (NCATS)
